The record followed here is PubChem BioAssay.

Experiment [1] deals with Plasmodium falciparum Sir2 (PF13_0152, Sir2A). The experiment in a line: Plasmodium falciparum Sir2A binding compounds – biochemical, small-molecule microarray, 635 nm fluorescence, primary screen (AID 1098).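 Further: score merges spot fluorescence intensity with its signal-to-noise ratio.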 Particulars: fluorescence 635 nm, higher = more signal.
Experiment [2] in a line: probe aDKK1 binding to arrayed compounds – biochemical, biotinylated probe, 635/667 nm fluorescence, primary screen (AID 1099).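 Further: score merges 667nm spot fluorescence with signal to noise across triplicate slides.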 The note with it: small-molecule microarray, higher = more signal.
Experiment [3] can be described thus: probe aCHRDL2 binding to arrayed compounds – biochemical, biotinylated probe, 635/667 nm fluorescence, primary screen (AID 1100). Particulars: small-molecule microarray, higher = more signal.
A short description of experiment [4]: change in splice reporter luminescence, either direction, cell-based, HEK293, spliceosome inhibition project, primary screen (AID 1101).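 Further: HEK293 cells carrying a splicing-competent luciferase reporter gene; test concentration not given here.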 The note with it: HEK293 splicing luciferase reporter, 24 h, higher = more signal, called active from +8 up or from −8 down.
The target of experiment [5] is Fibroblast growth factor 10 (Homo sapiens) (UniProt O15520). The experiment in a line: compounds binding fibroblast growth factor 10 – biochemical, small-molecule microarray, 635 nm fluorescence, primary screen (AID 1102). Particulars: FGF10 binding, fluorescence 635 nm, higher = more signal.
Experiment [6] deals with glycogen synthase kinase-3 (GSK3A per assay name; protocol says GSK3B). The experiment in a line: compounds binding glycogen synthase kinase-3 – biochemical, small-molecule microarray, 635 nm fluorescence, GSK3A, primary screen (AID 1103). Further: the record names both GSK3A and GSK3B. Particulars: fluorescence 635 nm, higher = more signal.
For experiment [7], the target named is Epidermal growth factor receptor (Homo sapiens) (UniProt P00533). The experiment in a line: compounds binding epidermal growth factor receptor – biochemical, small-molecule microarray, 635 nm fluorescence, primary screen (AID 1104).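 Further: score merges 667 nm emission intensity with spot signal to noise over triplicate slides.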 Particulars: EGFR binding, higher = more signal.
The target in experiment [8] is Follistatin-related protein 3 (Homo sapiens) (UniProt O95633). As to the kind of experiment: compounds binding follistatin-related protein 3 – biochemical, small-molecule microarray, 635 nm fluorescence, primary screen (AID 1105).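 Further: score merges emission near 667 nm and signal to noise per printed spot across three slides.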 The note with it: FSTL3 binding, higher = more signal.
Experiment [9] concerns the target Dickkopf-related protein 1 (Homo sapiens) (UniProt O94907). As to the kind of experiment: small molecules binding DKK1 protein – biochemical, small-molecule microarray, 635 nm fluorescence scan, primary screen (AID 1106).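 Further: score merges emission near 667 nm with signal to noise over three replicate slides.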 The note with it: higher = more signal.
The test system of experiment [10] is Inhibin beta A chain (activin A). As to the kind of experiment: small molecules binding activin A – biochemical, small-molecule microarray, 635 nm fluorescence scan, primary screen (AID 1107).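 Further: mouse activin A protein probed at 4.33 µg/mL on printed slides; score merges bound-protein fluorescence near 667 nm with spot signal-to-noise.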 Particulars: INHBA, higher = more signal.
Experiment [11] deals with Human papillomavirus type 1a protein E7 (residues 44-93). As to the kind of experiment: small molecules binding HPV E7 44-93 – biochemical, small-molecule microarray, residues 44-93, 635 nm fluorescence, primary screen (AID 1108).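 Further: E7 fragment applied at 1 µg/mL in TBST for 1 h at 4 C; score combines spot fluorescence with its signal to noise ratio.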 Particulars: fluorescence 635 nm, higher = more signal.
A short description of experiment [12]: hepatitis C replication reporter changes, two-sided – Huh7 cells, luciferase reporter, HCV replication inhibitor project, primary screen (AID 1109).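 Further: huh7 hepatoma cells harbouring a luciferase neomycin HCV replicon reporter; luciferase luminescence as measure of HCV replicon replication; test concentration not given here.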 Particulars: Huh7 HCV replicon luciferase reporter, 48 h; higher = more signal.
In experiment [13] the target is Left-right determination factor 2 (Homo sapiens) (UniProt O00292). As to the kind of experiment: small molecules binding LEFTY2 protein – biochemical, small-molecule microarray, 635 nm fluorescence scan, primary screen (AID 1110). Particulars: higher = more signal.
Experiment [14] addresses Calmodulin-1 (Homo sapiens) (UniProt P0DP23). The experiment in a line: small molecules binding calmodulin-1 with EGTA – biochemical, small-molecule microarray, Cy5-labelled CALM1, profiling panel (AID 1111).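 Further: labelled calmodulin applied in Tris saline Tween buffer holding calcium plus EGTA and DTT.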 Particulars: Cy5-CALM1 binding fluorescence, higher = more signal.
For experiment [15] the target is unchanged. As to the kind of experiment: small molecules binding Ca-loaded calmodulin-1 – biochemical, small-molecule microarray, Cy5-labelled CALM1, plus calcium, artefact control for SMM control-protein annotation, profiling panel (AID 1112).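 Further: score merges spot fluorescence with signal to noise from triplicate slides.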 The note with it: Cy5-CALM1 binding fluorescence, higher = more signal.
The nature of experiment [16]: probe aWnt5a binding to arrayed compounds – biochemical, biotinylated probe, 635/667 nm fluorescence, primary screen (AID 1113).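 Further: score merges 667 nm fluorescence intensity with signal-to-noise per printed feature.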 The note with it: small-molecule microarray, higher = more signal.
Experiment [17] is described as follows: probe aShh binding to arrayed compounds – biochemical, biotinylated probe, 635/667 nm fluorescence, primary screen (AID 1114).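 Further: probe is biotin-labelled aShh protein from a stem cell growth factor screen; measures binding of labelled protein to compounds printed on the slide; score merges feature fluorescence at 667 nm with signal-to-noise.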 Particulars: small-molecule microarray, higher = more signal.
Experiment [18] can be described thus: probe aNog binding to arrayed compounds – biochemical, biotinylated probe, 635/667 nm fluorescence, primary screen (AID 1115).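 Further: probe is biotinylated aNog protein used at 0.15 µg/mL for 1 h at 4 C; z-score combines 667 nm fluorescence of each spot with its signal to noise.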 The note with it: small-molecule microarray, higher = more signal.
Experiment [19] deals with Torsin-1A-interacting protein 1 (Homo sapiens) (UniProt Q5JTV8). As to the kind of experiment: compound microarray binding of lysate hLAP1 – cell lysate, small-molecule microarray, COS7 lysate, 635/667 nm fluorescence, primary screen (AID 1116). The note with it: 635 nm fluorescence, higher = more signal.
For experiment [20], the target named is Alpha-bungarotoxin (Bungarus multicinctus) (UniProt P60615). As to the kind of experiment: compounds binding labelled alpha-BTX control protein – biochemical, small-molecule microarray, Alexa647 label, 635/667 nm fluorescence, artefact control for SMM control protein annotation, profiling panel (AID 1117). Particulars: alpha-BTX-A647 binding fluorescence, higher = more signal.

Calls of active or inactive are those of the source.

Chain of Fibroblast growth factor 10 (Homo sapiens) (O15520 whole entry, looked up): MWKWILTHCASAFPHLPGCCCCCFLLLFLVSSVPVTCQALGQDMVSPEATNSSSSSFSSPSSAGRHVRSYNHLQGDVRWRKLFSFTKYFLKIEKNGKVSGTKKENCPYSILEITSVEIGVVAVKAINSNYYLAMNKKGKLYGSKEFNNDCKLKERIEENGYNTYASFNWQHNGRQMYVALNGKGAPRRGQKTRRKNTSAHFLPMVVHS
Chain of Epidermal growth factor receptor (Homo sapiens) (P00533 whole entry, looked up): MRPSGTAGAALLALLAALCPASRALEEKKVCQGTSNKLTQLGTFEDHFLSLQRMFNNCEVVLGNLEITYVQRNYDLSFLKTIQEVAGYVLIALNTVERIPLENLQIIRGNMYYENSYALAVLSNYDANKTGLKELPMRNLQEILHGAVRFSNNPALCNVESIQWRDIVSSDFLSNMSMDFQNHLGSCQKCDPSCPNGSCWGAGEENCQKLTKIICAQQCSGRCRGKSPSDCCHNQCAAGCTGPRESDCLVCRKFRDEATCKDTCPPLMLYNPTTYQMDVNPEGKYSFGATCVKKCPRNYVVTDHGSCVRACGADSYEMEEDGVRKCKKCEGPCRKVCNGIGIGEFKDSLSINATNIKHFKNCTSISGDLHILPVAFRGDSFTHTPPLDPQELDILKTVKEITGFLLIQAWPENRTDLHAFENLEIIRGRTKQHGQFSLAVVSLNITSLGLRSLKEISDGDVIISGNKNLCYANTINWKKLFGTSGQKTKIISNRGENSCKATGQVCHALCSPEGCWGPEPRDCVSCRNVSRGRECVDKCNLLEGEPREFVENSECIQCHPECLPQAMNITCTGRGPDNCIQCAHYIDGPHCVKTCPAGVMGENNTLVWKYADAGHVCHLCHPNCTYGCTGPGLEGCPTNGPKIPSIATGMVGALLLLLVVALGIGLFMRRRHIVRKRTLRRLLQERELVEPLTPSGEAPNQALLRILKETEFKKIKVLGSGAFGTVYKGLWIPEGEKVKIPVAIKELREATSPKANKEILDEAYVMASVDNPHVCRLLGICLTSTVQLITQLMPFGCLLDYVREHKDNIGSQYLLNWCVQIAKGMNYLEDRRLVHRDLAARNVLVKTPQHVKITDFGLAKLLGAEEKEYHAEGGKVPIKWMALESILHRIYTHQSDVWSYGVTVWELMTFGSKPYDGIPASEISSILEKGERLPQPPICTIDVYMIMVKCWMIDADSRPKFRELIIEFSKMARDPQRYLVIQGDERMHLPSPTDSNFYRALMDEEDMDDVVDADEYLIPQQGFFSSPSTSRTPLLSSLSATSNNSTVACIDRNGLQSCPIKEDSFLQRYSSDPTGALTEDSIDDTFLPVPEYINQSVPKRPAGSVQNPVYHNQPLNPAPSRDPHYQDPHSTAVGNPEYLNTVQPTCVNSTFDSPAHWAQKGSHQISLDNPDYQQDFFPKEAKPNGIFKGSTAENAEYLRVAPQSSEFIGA
Chain of Follistatin-related protein 3 (Homo sapiens) (O95633 whole entry, looked up): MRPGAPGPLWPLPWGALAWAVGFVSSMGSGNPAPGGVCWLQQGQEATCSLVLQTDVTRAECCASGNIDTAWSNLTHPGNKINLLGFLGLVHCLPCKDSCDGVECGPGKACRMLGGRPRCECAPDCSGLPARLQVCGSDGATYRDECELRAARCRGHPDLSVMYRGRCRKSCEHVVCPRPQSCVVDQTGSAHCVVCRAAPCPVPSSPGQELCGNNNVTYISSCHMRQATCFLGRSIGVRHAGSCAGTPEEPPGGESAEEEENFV
Chain of Alpha-bungarotoxin (Bungarus multicinctus) (P60615 whole entry, looked up): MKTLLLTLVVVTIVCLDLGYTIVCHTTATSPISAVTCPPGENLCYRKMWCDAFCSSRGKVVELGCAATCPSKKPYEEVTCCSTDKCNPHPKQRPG
Chain of Left-right determination factor 2 (Homo sapiens) (O00292 whole entry, looked up): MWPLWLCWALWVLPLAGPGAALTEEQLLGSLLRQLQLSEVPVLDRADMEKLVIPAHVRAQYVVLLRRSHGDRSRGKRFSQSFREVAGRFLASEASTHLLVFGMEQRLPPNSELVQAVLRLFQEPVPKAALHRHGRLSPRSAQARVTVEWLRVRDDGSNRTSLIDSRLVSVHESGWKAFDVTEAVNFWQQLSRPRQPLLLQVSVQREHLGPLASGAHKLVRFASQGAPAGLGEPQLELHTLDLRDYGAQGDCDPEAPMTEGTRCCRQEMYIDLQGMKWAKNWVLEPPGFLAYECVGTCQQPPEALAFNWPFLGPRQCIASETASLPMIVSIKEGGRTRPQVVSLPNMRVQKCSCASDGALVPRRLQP
Chain of Dickkopf-related protein 1 (Homo sapiens) (O94907 whole entry, looked up): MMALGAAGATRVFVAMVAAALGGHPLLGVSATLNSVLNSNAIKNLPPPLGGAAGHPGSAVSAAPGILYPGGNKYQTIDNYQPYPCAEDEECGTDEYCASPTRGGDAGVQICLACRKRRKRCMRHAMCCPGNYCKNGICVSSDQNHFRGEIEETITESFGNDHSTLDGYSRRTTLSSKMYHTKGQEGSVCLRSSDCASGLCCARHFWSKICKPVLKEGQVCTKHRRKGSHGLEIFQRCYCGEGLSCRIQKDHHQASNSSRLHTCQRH
Chain of Torsin-1A-interacting protein 1 (Homo sapiens) (Q5JTV8 whole entry, looked up): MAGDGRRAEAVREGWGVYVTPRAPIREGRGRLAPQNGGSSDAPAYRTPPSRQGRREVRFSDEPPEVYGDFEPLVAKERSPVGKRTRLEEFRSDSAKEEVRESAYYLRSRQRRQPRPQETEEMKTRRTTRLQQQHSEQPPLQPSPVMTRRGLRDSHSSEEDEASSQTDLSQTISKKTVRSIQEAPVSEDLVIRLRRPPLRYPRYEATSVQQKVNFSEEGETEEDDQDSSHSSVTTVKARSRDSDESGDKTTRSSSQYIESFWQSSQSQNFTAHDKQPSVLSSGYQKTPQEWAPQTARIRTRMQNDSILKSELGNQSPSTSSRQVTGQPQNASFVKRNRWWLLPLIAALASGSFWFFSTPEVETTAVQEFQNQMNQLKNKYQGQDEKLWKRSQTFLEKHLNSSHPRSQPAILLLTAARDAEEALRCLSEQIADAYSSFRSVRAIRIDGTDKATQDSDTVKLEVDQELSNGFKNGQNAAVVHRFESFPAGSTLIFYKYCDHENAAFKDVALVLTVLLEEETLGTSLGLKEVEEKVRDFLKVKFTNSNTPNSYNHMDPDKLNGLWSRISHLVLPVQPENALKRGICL

Turning to `O=C1C2C=CC(C(O)c3ccco3)N(Nc3ccccc3)C2C(=O)N1c1ccccc1` (stereo not given), the composite z-score in experiment [1] is 0.576; in [2] it was 0.144; in experiment [3] it was 0.878; in [5] it was -0.322; in experiment [6], -0.678; in experiment [7], -0.616. Further, the composite z-score in [8] is -0.713; in [9], -0.555; in experiment [10], 0.781; in experiment [11] it was -0.335; in experiment [13], -0.756; in experiment [14], -0.136. For the same molecule, the composite z-score in experiment [15] was 0.245; in experiment [16] it was -0.006; in experiment [17], 0.0121; in [18], 0.181; in experiment [19], -0.479; in experiment [20], -0.0188. The z-score in experiment [4] is 0.14 (inactive); in experiment [12] it was 0.305.
In the case of `[N-]=[N+]=Nc1ccccc1[C@@H]1OC(c2ccc(OCCCO)cc2)=N[C@]1(Cc1ccccc1)C(=O)NCc1ccccc1`, the composite z-score is 1.57 in experiment [1]; 1.24 in experiment [2]; 1.37 in experiment [3]; 1.02 in experiment [5]; 1.06 in experiment [6]; 0.0762 in experiment [7]. Further, the composite z-score was 0.395 in [8]; 0.0944 in experiment [9]; 0.604 in experiment [10]; 0.656 in [11]; -0.0068 in experiment [13]; 2.46 in experiment [14]. Moreover, the composite z-score in experiment [15] stood at 1.33; in [16], 0.166; in experiment [17] it was 0.628; in [18] it was 1.95; in experiment [19], 2.27; in [20], 2.92. Also, the z-score in experiment [4] is 0.459 (inactive); in [12] it was -2.53.
On to `COc1ccc(C#Cc2ccc3c(c2)[C@]2(C(=O)N3)[C@H](c3ccc(OCCO)cc3)N3[C@H](c4ccccc4)[C@H](c4ccccc4)OC(=O)[C@H]3[C@@H]2C(=O)N2CCc3cc(OC)c(OC)cc3C2)cc1`, for which the composite z-score was 1.38 in experiment [1]; 1.5 in experiment [2]; 0.185 in experiment [3]; 1.23 in experiment [5]; 1.28 in experiment [6]; 0.871 in [7]. Moreover, the composite z-score in experiment [8] is 1.01; in experiment [9] it was 1.28; in [10], -0.258; in [11], 1.33; in experiment [13] it was 0.461; in experiment [14], 1.08. Besides, the composite z-score was 0.684 in experiment [15]; -0.0215 in experiment [16]; 0.0589 in experiment [17]; -0.155 in experiment [18]; 0.168 in experiment [19]; 0.841 in experiment [20]. Moreover, the values for the z-score in experiment [4] and in experiment [12] were -0.517 (inactive) and -1.23, respectively.
As to `C#C[C@@H](CC)O[Si](C#CCCCC#N)(C(C)C)C(C)C`, the composite z-score was 0.329 in [1]; 0.155 in [2]; -0.0862 in [3]; -0.232 in experiment [5]; -0.021 in [6]; -0.405 in [7]. In addition, the composite z-score in experiment [8] was -0.669; in experiment [9], -0.277; in experiment [10], 0.573; in experiment [11] it was 0.294; in experiment [13], 0.0737; in experiment [14], -0.442. Besides, the composite z-score was -0.104 in experiment [15]; -0.139 in [16]; 0.0483 in experiment [17]; -0.121 in experiment [18]; 0.372 in [19]; -0.275 in experiment [20]. In addition, the z-score in experiment [4] was -0.196 (inactive); in [12], -0.923.
`O=C(CS)NCCCCCCNC(=O)[C@@H]1C[C@@H]2C(=O)NCC(=O)N2[C@@H]1c1ccc(O)cc1`: the composite z-score in [1] is 1.57; in [2], -0.11; in experiment [3] it was 0.592; in experiment [5], -0.297; in [6], -0.135; in experiment [7], -0.395. For the same molecule, the composite z-score in experiment [8] was -0.586; in [9] it was -0.262; in [10], -0.716; in [11] it was -1.1; in experiment [13] it was -0.601; in experiment [14] it was 1.16. Moreover, the composite z-score in experiment [15] was 0.754; in experiment [16], -0.239; in [17], -0.0035; in experiment [18], 0.0595; in experiment [19] it was -0.549; in experiment [20], -1.04. Moreover, the z-score in [4] was -1.65 (inactive); in experiment [12], 0.394.
Consider `COc1cc(NN2C(C(O)C3CCCCC3)C=CC3C(=O)N(c4ccccc4)C(=O)C32)cc(OC)c1OC` (stereo not given), for which the composite z-score in [1] was 1.11; in experiment [2], 0.946; in [3], 1.43; in experiment [5] it was 0.448; in [6], 0.893; in experiment [7], -0.455. For the same molecule, the composite z-score in [8] was 0.722; in experiment [9], -1.37; in experiment [10], 0.591; in [11], 1.05; in experiment [13], -0.79; in experiment [14], 2.13. The composite z-score in experiment [15] is 1.23; in experiment [16], 0.141; in experiment [17] it was -0.11; in experiment [18] it was 0.658; in [19] it was 1.5; in experiment [20], 1.98. In addition, the z-score in [4] was -0.983 (inactive); in [12], -1.1.
